This passage reports outcome results from PubChem BioAssay (Tox21).

The source made the active and inactive calls. The call rests on the fitted dose curve; in most records, active means well fitted curve in the direction sought with a large enough effect in the repeat runs; inconclusive means weak or mixed curves; inactive means flat fitted curve, though single readings scatter.

The nature of this assay: qHTS assay to test for compound auto fluorescence at 535 nm (green) in HepG2 cells (AID 720675). Conditions: green autofluorescence 485/535 nm, 1 h; series mostly up to 91.3 µM. The source says:
National Center for Advancing Translational Sciences [NCATS]
NIH Chemical Genomics Center [NCGC]
U.S. Environmental Protection Agency [EPA]
National Institutes of Environmental Health Sciences [NIEHS]
National Toxicology Program [NTP]
U.S. Food and Drug Administration [FDA]
Compound auto fluorescence often interferes with screening of the compound library against various biological targets and signaling pathways. Some of these compounds may have fluorophoric properties. Such properties may interfere with the assay outputs resulting in false positives and/or negatives. To decrease such complications and ensure the compound activities are relevant in terms of biological response, the Tox21 10K compound library was screened for auto fluorescence.
From the fluorophores used as reporter signals in our screening assays, the auto fluorescence equivalencies of compounds against three fluorophores have been evaluated: Triamterene, Fluorescein and Rose Bengal sodium for blue, green and red fluorescence, respectively. The fluorescence intensities were measured using Excitation/Emission wavelengths at 405/460nm, 485/535nm and 540/590nm for blue, green and red labels, respectively. This assay includes the green fluorescence data.
Tox21 Assay Protocol Summary:
2,000 HepG2 cells in 5 uL of culture medium (MEM containing 10% FBS) per well were dispensed into black wall/clear bottom 1536-well plates using a Multidrop Combi Dispenser (ThermoFisher Scientific, Waltham, MA). The assay plates were incubated overnight at 37 C to allow cell attachment to the well bottom, followed by the transfer of 23 nL compound or DMSO vehicle by a pintool work station (Kalypsys , San Diego, CA). After the assay plates were incubated for 1 hr at 37 C and 5% CO2, fluorescence intensities in the assay plates were measured by an Envision (PerkinElmer, Shelton, CT) plate reader using three labels for measuring blue, green and red fluorescence at […] 460, 535 and 590 nm respectively.
As for `N#Cc1cccnc1`, the molecule was called inactive.

For `O=C1CCCO1`, the molecule was called inactive.

On to `Clc1ccc(C(Cl)(Cl)Cl)cc1`, for which the outcome was inactive.

Take `CCOS(=O)(=O)OCC`: the molecule was classed as inactive.

For the molecule `C[C@]12CCC(=O)C=C1CC[C@@H]1[C@@H]2CC[C@@]2(C)[C@H]1CC[C@]2(C)O`, the call was inactive.

As for `Oc1ccc(Cl)cc1Cl`, the molecule was classed as inactive.

`CC1CC(=O)O1` (stereo not given): the result was inactive.

For the molecule `CCCCOCCOC(C)=O`, the outcome was inactive.

For `CC(C)COC(=O)c1ccccc1C(=O)OCC(C)C`, the molecule was called inactive.

Turning to `ClC(Cl)(Cl)Br`, the molecule was called inactive.

For the molecule `N#Cc1nn(-c2c(Cl)cc(C(F)(F)F)cc2Cl)c(N)c1S(=O)C(F)(F)F` (stereo not given), the call was inactive.

`O=P(OCCCl)(OCCCl)OCCCl`: the molecule was classed as inactive.

Regarding `CCNc1nc(Cl)nc(NC(C)(C)C#N)n1`, the molecule was called inactive.

As for `C=C(C)C#N`, the outcome was inactive.

As for `CCC/C=N/O`, the result was inactive.

For the molecule `CC(C)(c1ccccc1)c1ccc(O)c(C(C)(C)c2ccccc2)c1`, the molecule was classed as inactive.

`Nc1ccc2ccccc2c1`: the outcome was inactive.

Turning to `Cc1ccc([N+](=O)[O-])cc1`, the outcome was inactive.

On to `CC(C)CON=O`, for which the outcome was inactive.

Take `CC[n+]1c(-c2ccccc2)c2cc(N)ccc2c2ccc(N)cc21`: the result was inactive.

As for `ClCc1ccccn1`, the outcome was inactive.

Consider `c1ccc(C2CO2)cc1` (stereo not given), for which the outcome was inactive.

With `c1ccc2c(c1)Nc1ccccc1S2`, the result was inactive.

Take `CC(C)(c1ccc(OCC2CO2)cc1)c1ccc(OCC2CO2)cc1` (stereo not given): the molecule was classed as inactive.

In the case of `COc1ccc(C=O)cc1OC`, the call was inactive.

Turning to `O=[N+]([O-])c1ccc(Cl)c([N+](=O)[O-])c1`, the molecule was classed as inactive.

For the molecule `CNC(=S)S`, the molecule was classed as inactive.

On to `O=C(O)CF`, for which the result was inactive.

Take `CC(O)CN(CC(C)O)CC(C)O` (stereo not given): the molecule was called inactive.

As for `CN(C)P(=O)(N(C)C)N(C)C`, the result was inactive.

Take `O=C1Nc2ccc(Cl)cc2C(c2ccccc2)=NC1O` (stereo not given): the outcome was inactive.

In the case of `Cc1cc(Cl)ccc1N=CN(C)C`, the molecule was classed as inactive.

With `C[N+](C)(C)C`, the call was inactive.

In the case of `OCCOCCO`, the molecule was called inactive.

For the molecule `Cl`, the call was inactive.

`NN=C(N)N`: the molecule was called inactive.

Regarding `COP(=S)(OC)SCn1nnc2ccccc2c1=O`, the outcome was inactive.

For `O=C(O)c1nn(Cc2ccc(Cl)cc2Cl)c2ccccc12`, the result was inactive.

Consider `O=S(=O)(O)C(F)(F)C(F)(F)C(F)(F)C(F)(F)C(F)(F)C(F)(F)C(F)(F)C(F)(F)F`, for which the call was inactive.

As to `CSc1nc(NC(C)C)nc(NC(C)C)n1`, the outcome was inactive.
